Measured values from PubChem BioAssay.
The source made the active and inactive calls.

Columns and labels:
[1] = test system: Wnt5a (protein binding on small-molecule microarray); experiment: small molecules binding Wnt5a protein – biophysical, small-molecule microarray, 635/667 nm fluorescence, primary screen (AID 1142); conditions: 635 nm fluorescence, higher = more signal;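 note: fluorescence read at 667 nm with signal to noise per printed feature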
[2] = ATP-based viability of Huh7 replicon cells – cell-based, CellTiter-Glo luminescence, basal, 48 h, cytotoxicity control for HCV replication inhibitor project, primary screen (AID 1143); conditions: higher = more signal, called active from +8 up or from −8 down;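 note: Huh7 hepatoma cells carrying a hepatitis C replication reporter with no stimulus; test concentration not given here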
[3] = basal CRE-LacZ reporter activity in PC12 – cell-based, unstimulated, primary screen (AID 1145); conditions: no forskolin, luminescence, 4.5 h, higher = more signal, called active from +8 up or from −8 down
[4] = forskolin-driven CRE-LacZ activity in PC12 – cell-based, CRE-LacZ reporter, forskolin-stimulated, primary screen (AID 1146); conditions: luminescence, 4.5 h, higher = more signal, called active from +8 up or from −8 down;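 note: PC12 cells with 6xCRE LacZ reporter stimulated by forskolin 10 µM; beta-galactosidase reporter signal reflecting CREB driven transcription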
[5] = target: Streptavidin (Streptomyces avidinii) (UniProt P22629); experiment: compounds binding control protein streptavidin – biophysical, small-molecule microarray, 635/667 nm fluorescence, artefact control for SMM compound annotation, primary screen (AID 1147); conditions: higher = more signal;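 note: signal reflects streptavidin binding to arrayed compounds as a control protein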
Chain of Streptavidin (Streptomyces avidinii) (P22629 whole entry, looked up): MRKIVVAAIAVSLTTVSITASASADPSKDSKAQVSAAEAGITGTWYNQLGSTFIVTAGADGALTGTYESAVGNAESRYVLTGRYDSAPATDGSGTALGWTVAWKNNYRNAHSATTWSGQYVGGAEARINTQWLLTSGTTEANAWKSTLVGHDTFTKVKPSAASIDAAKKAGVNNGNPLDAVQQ

[6] = probe aInhba binding on compound microarray – biochemical, small-molecule microarray, 635/667 nm fluorescence, primary screen (AID 1148); conditions: higher = more signal;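 note: score merges 667nm spot fluorescence with signal-to-noise for antibody binding to printed compounds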
Torsin-1A (Homo sapiens) [7] = target: Torsin-1A (Homo sapiens) (UniProt O14656); experiment: TOR1A wild-type binding on microarray – cell lysate, small-molecule microarray, lysate, 635/667 nm, primary screen (AID 1149); conditions: COS7 hTOR1A-WT lysate, 635 nm fluorescence, higher = more signal
Chain of Torsin-1A (Homo sapiens) (O14656 whole entry, looked up): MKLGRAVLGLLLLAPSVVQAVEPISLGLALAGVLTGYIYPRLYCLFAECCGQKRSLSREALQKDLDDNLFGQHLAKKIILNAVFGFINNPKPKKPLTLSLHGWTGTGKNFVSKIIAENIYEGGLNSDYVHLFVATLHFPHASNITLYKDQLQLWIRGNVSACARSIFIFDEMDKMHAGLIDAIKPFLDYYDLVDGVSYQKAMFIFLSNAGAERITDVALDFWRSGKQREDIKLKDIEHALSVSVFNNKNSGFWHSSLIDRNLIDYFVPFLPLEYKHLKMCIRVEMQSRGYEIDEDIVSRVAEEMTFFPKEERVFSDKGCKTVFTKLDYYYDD

Torsin-1A (Homo sapiens) [8] = target: Torsin-1A (Homo sapiens) (UniProt O14656); experiment: torsin A mutant lysate binding on microarrays – cell lysate, small-molecule microarray, COS7 lysate, 635/667 nm fluorescence, primary screen (AID 1150); conditions: COS7 hTOR1A mutant lysate, 635 nm fluorescence, higher = more signal;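 note: score pools 667 nm emission and signal to noise measuring lysate protein binding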
[9] = test system: Sonic hedgehog protein (Shh); experiment: Sonic hedgehog microarray binding compounds – biochemical, small-molecule microarray, 635/667 nm fluorescence, primary screen (AID 1151); conditions: 635 nm fluorescence, higher = more signal;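 note: Shh protein binding to compounds spotted on small-molecule microarray slides; score combines spot fluorescence intensity with signal-to-noise across triplicate slides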
[10] = optical density shifts of acrAB sulA E. coli – strain DRC41, OD650, 48 h, E. coli filamentation inducer project, primary screen (AID 1152); conditions: higher = more signal, called active from +8 up or from −8 down;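 note: E. coli MC1000 strain DRC41 lacking acrAB efflux pump and sulA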
[11] = probe aLefty1 binding on compound microarray – biochemical, small-molecule microarray, 635/667 nm fluorescence, primary screen (AID 1153); conditions: higher = more signal;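 note: score merges spot fluorescence with signal-to-noise ratio from the scanned slide images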
[12] = plasmodial surface anion channel blockers, osmotic lysis – cell-based, P. falciparum Indochina, OD700, 1 h, primary screen (AID 1154); conditions: P. falciparum Indochina infected RBC osmotic lysis, higher = more signal, called active from +8 up or from −8 down
[13] = plasmodial surface anion channel blockers, osmotic lysis – cell-based, P. falciparum Indochina, OD700, 2 h, primary screen (AID 1155);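 note: lysis reports solute entry through the parasite surface anion channel PSAC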; conditions: P. falciparum Indochina infected erythrocytes, higher = more signal, called active from +8 up or from −8 down
[14] = changes in parasitized red cell lysis, either direction – P. falciparum Indochina, OD700, 3 h, PSAC antagonist project, primary screen (AID 1156); conditions: P. falciparum-infected erythrocytes, osmotic lysis, higher = more signal, called active from +8 up or from −8 down
[15] = plasmodial surface anion channel blockers, osmotic lysis – cell-based, P. falciparum Indochina, OD700, 18 h, primary screen (AID 1157); conditions: P. falciparum Indochina infected erythrocytes, osmotic lysis OD700, 18 h; higher = more signal, called active from +8 up or from −8 down
[16] = S6 kinase pathway phospho-S6 level changes – cell-based, A549, cytoblot, luminescence, serum-stimulated, primary screen (AID 1158); conditions: 5 h, higher = more signal;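 note: serum-stimulated A549 lung adenocarcinoma cells; signal is phosphorylated S6 detected by cytoblot immunostaining with HRP secondary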
[17] = target: NADPH oxidase 2 (Homo sapiens) (UniProt P04839); experiment: compounds shifting NOX2 Amplex Red fluorescence – cell-based, HEK293-NOX2, PMA-stimulated, NOX inhibitor project, primary screen (AID 1159); conditions: 45 min, higher = more signal, called active from +8 up or from −8 down; note: test concentration not given here
Chain of NADPH oxidase 2 (Homo sapiens) (P04839 whole entry, looked up): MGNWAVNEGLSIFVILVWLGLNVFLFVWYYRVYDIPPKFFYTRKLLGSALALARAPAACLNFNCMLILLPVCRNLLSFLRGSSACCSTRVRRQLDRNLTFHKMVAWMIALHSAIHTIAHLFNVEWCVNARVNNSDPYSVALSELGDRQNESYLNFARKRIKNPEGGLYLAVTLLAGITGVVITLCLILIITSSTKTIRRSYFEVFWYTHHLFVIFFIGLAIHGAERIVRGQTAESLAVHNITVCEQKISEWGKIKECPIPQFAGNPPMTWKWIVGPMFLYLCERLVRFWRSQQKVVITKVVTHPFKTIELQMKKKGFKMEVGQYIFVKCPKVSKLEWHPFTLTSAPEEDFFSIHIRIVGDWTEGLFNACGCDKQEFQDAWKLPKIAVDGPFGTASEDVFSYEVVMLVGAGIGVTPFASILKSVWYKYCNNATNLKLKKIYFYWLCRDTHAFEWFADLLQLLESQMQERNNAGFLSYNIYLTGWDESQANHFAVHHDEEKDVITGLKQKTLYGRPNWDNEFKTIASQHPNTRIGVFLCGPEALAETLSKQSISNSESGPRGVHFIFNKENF

[18] = target: NADPH oxidase 4 (Homo sapiens) (UniProt Q9NPH5); experiment: compounds shifting NOX4 Amplex Red fluorescence – cell-based, HEK293-NOX4, tetracycline-induced, NOX inhibitor project, primary screen (AID 1160); conditions: HEK293-NOX4, Amplex Red H2O2 fluorescence, 45 min; higher = more signal, called active from +8 up or from −8 down
Chain of NADPH oxidase 4 (Homo sapiens) (Q9NPH5 whole entry, looked up): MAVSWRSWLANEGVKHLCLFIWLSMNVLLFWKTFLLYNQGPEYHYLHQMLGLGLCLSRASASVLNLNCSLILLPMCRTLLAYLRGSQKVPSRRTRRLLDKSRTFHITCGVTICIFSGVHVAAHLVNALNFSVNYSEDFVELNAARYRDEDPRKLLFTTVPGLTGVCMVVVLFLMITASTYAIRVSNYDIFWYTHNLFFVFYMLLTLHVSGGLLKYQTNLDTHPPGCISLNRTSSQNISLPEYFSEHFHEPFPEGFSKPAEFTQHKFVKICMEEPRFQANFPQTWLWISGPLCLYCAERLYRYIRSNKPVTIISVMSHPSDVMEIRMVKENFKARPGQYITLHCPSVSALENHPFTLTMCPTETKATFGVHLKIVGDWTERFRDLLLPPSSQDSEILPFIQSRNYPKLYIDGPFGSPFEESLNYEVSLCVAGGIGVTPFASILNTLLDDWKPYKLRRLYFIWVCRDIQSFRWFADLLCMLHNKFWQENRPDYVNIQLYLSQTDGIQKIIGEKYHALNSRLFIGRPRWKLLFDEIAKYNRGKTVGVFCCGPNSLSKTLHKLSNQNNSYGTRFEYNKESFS

[19] = target: NADPH oxidase 5 (Homo sapiens) (UniProt Q96PH1); experiment: compounds shifting NOX5 Amplex Red fluorescence – cell-based, HEK293-NOX5, NOX inhibitor project, primary screen (AID 1161); conditions: HEK293-NOX5, ionomycin, 45 min, higher = more signal
Chain of NADPH oxidase 5 (Homo sapiens) (Q96PH1 whole entry, looked up): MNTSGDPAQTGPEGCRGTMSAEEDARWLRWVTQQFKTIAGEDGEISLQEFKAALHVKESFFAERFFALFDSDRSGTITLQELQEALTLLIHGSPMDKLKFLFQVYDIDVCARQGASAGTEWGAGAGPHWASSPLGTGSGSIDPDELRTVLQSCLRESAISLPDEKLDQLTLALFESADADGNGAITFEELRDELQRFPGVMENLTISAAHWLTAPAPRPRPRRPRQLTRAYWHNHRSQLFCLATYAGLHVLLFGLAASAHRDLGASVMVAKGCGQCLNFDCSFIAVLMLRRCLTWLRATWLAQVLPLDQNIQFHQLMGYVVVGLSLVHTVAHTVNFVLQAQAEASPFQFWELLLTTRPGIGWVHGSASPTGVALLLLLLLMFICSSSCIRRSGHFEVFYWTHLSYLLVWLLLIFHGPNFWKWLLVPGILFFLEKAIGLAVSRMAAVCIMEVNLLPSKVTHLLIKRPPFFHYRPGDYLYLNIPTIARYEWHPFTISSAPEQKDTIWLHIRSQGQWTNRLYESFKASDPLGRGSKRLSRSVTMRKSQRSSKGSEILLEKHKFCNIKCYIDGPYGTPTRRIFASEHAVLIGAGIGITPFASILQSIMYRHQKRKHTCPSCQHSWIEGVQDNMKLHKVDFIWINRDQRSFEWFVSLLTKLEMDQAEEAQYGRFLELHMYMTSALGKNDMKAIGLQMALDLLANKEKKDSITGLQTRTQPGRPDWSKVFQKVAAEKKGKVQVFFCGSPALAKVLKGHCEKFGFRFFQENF

Compound	composite z-score [1]	z-score [2]	z-score [3]	z-score [4]	composite z-score [5]	composite z-score [6]	composite z-score (Torsin-1A (Homo sapiens) [7])	composite z-score (Torsin-1A (Homo sapiens) [8])	composite z-score [9]	z-score [10]	composite z-score [11]	z-score [12]	z-score [13]	z-score [14]	z-score [15]	z-score [16]	z-score [17]	z-score [18]	z-score [19]
CO[C@@H]1COC(=O)CC=C[C@H](C)COC(=O)[C@H](Cc2ccccc2)NC(=O)CC=C[C@H]1C	-0.108	-0.87 (inactive)	-0.202 (inactive)	-1.63 (inactive)	-0.457	-0.438	1.46	0.793	1.73	0.106 (inactive)	-0.358	-0.0544 (inactive)	-0.866 (inactive)	-0.295 (inactive)	-1.49 (inactive)	0.681	-0.486 (inactive)	0.845 (inactive)	0.528
COCCOC(=O)N1C(=O)[C@@]2(c3cc(C#CCNC(N)=O)ccc31)[C@H](c1ccc(OCCO)cc1)N1[C@H](c3ccccc3)[C@H](c3ccccc3)OC(=O)[C@H]1[C@@H]2C(=O)Nc1nc2ccccc2s1	0.483	-1.6 (inactive)	0.627 (inactive)	-1.2 (inactive)	0.422	-0.224	0.72	0.471	1.6	2.28 (inactive)	0.0844	2.66 (inactive)	1.67 (inactive)	0.73 (inactive)	1.24 (inactive)	0.652	0.398 (inactive)	-0.211 (inactive)	1.12
C[C@@H]1C=CCC(=O)OC[C@H]2O[C@@H](C=C[C@@H]2O)[C@H](C)C=CCC(=O)OC[C@H]2O[C@H]1C=C[C@@H]2O	0.375	-5.78 (inactive)	0.247 (inactive)	-0.724 (inactive)	0.412	0.357	0.997	0.515	2.24	-1.91 (inactive)	0.596	0.43 (inactive)	0.278 (inactive)	-1.65 (inactive)	-0.725 (inactive)	2.22	-1.01 (inactive)	0.418 (inactive)	0.0421
Cc1ccc(S(=O)(=O)N[C@H]2COC(=O)CC=C[C@H](C)COC(=O)N[C@@H](C)C(=O)CC=C[C@@H]2C)cc1	0.177	-1.67 (inactive)	1.6 (inactive)	-0.933 (inactive)	-0.184	-0.142	0.771	0.555	1.01	0.0157 (inactive)	-0.191	1.3 (inactive)	0.678 (inactive)	1.1 (inactive)	0.451 (inactive)	1.87	0.142 (inactive)	-1.45 (inactive)	-0.213
CCN1C(C)=C(C(=O)OC)[C@@H](c2ccccc2)N2C(=O)[C@@]3(C(=O)OC)O[C@@]12[C@@H]1C(=O)CCC[C@@H]13	0.365	-0.419 (inactive)	0.462 (inactive)	-0.51 (inactive)	-0.213	0.115	0.385	0.353	2.02	-0.128 (inactive)	-0.0518	0.732 (inactive)	-0.69 (inactive)	1.56 (inactive)	-1.11 (inactive)	0.641	0.715 (inactive)	1.11 (inactive)	0.25
[N-]=[N+]=NCc1ccccc1C[C@@]1(C(=O)N2CCOCC2)N=C(c2ccc(OCCCO)cc2)O[C@@H]1c1ccccc1N=[N+]=[N-]	0.994	-3.63 (inactive)	0.218 (inactive)	-1.23 (inactive)	1.43	0.421	0.783	0.987	0.144	0.664 (inactive)	1.1	30.5 (active)	27.7 (active)	2.82 (inactive)	7.87 (inactive)	1.36	-1.49 (inactive)	0.897 (inactive)	-0.107
CO[C@H]1COC(=O)[C@H](CCSC)NC(=O)CC=C[C@@H](C)COC(=O)[C@@H](OCc2ccccc2)C=C[C@@H]1C	0.156	0.111 (inactive)	-0.0223 (inactive)	-0.48 (inactive)	-0.154	-0.0762	2.88	2.85	1.93	-0.332 (inactive)	-0.109	-0.349 (inactive)	0.238 (inactive)	0.04 (inactive)	-0.236 (inactive)	0.182	1.65 (inactive)	-1.43 (inactive)	0.00807
C[C@@H]1CC[C@H]2C(=O)N3[C@@H](CC[C@@H](C)[C@@H]3c3cccc(N4CCOCC4)c3)C(=O)N2[C@H]1c1cccc(N2CCOCC2)c1	-0.0915	-0.334 (inactive)	9.59 (active)	-0.84 (inactive)	0.766	-0.278	1.38	0.312	0.106	0.107 (inactive)	0.191	0.43 (inactive)	0.367 (inactive)	0.567 (inactive)	0.197 (inactive)	0.348	1.07 (inactive)	-1.09 (inactive)	0.125
C=CCN(C(=O)C1N(c2ccc(CCO)cc2)C(=O)C2C(C(=O)O)C3C=CC21O3)C(C)(C)C (stereo unspecified)	-0.505	-1.93 (inactive)	-0.623 (inactive)	-0.819 (inactive)	-2.01	-0.227	-3.07	-1.77	-1.34	2.75 (inactive)	0.0445	0.0302 (inactive)	-1.14 (inactive)	-1.43 (inactive)	-1.91 (inactive)	0.434	1.9 (inactive)	-1.46 (inactive)	0.845
